Laboratory results: PubChem BioAssay
The source made the active and inactive calls.

What was measured:
Albumin (Bos taurus) = Albumin (Bos taurus) (UniProt P02769); assay: compounds binding labelled BSA control protein – biochemical, small-molecule microarray, Alexa647 label, 635/667 nm fluorescence, artefact control for SMM control protein annotation, profiling panel (AID 1118); conditions: BSA-A647 binding, fluorescence 635 nm, higher = more signal;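 also: score merges 667 nm emission intensity and signal-to-noise per printed compound spot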
[1] = probe aXIP binding to arrayed compounds – biochemical, NeuroSMM set, 635/667 nm fluorescence, primary screen (AID 1119); conditions: small-molecule microarray, higher = more signal, called active from +8 up or from −8 down;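 also: probe is the protein aXip251-270 applied at 1 µg/mL to compound-printed slides; binding of probe to printed compounds measured as 667 nm fluorescence plus signal to noise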
[2] = probe aNOTCH3 binding on compound microarray – biochemical, small-molecule microarray, 635/667 nm fluorescence, primary screen (AID 1120); conditions: higher = more signal;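 also: probe is a biotin-tagged antibody raised against NOTCH3 rather than NOTCH3 protein; score merges spot fluorescence near 667 nm with spot signal to noise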
[3] = probe aNOTCH2 binding on compound microarray – biochemical, small-molecule microarray, 635/667 nm fluorescence, primary screen (AID 1121); conditions: higher = more signal;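 also: score merges feature fluorescence read at 667 nm with its signal to noise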
[4] = molecular target: Carbonic anhydrase 2 (Homo sapiens) (UniProt P00918); assay: compounds binding carbonic anhydrase 2 – biochemical, small-molecule microarray, Alexa647-labelled CAII, profiling panel (AID 1122); conditions: CAII-A647 binding fluorescence, higher = more signal
[5] = COS7 lysate on small-molecule microarray, probe aHis, 635 nm (AID 1123); conditions: COS7 cell lysate, fluorescence, higher = more signal;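 also: z-score combines 667nm fluorescence intensity with signal-to-noise per printed compound spot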
[6] = probe aLAP1 signal on lysate-treated microarray – cell lysate, small-molecule microarray, COS7 lysate, primary screen (AID 1124); conditions: probe aLAP1, fluorescence, higher = more signal;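 also: lysate comes from COS7 cells expressing LAP1 and is applied at 0.3 µg/mL; score merges spot fluorescence near 667 nm with signal-to-noise over triplicate slides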
Sam68 (KHDRBS1) = assay: compounds binding KHDRBS1 protein – biochemical, small-molecule microarray, 635 nm fluorescence, primary screen (AID 1125); conditions: higher = more signal;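 also: score merges 667 nm channel intensity with signal to noise over triplicate slides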
[7] = tested on: Chordin-like protein 2 (CHRDL2); assay: compounds binding chordin-like 2 – biochemical, small-molecule microarray, 635 nm fluorescence, primary screen (AID 1126); conditions: fluorescence 635 nm, higher = more signal;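 also: printed compound slides probed with Chrdl2 protein at 4 µg/mL for 1 h at 4 C; score merges 667 nm emission intensity with signal to noise over three replicate slides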
[8] = molecular target: Concanavalin-A (Canavalia ensiformis) (UniProt P02866); assay: compounds binding concanavalin A lectin – biochemical, small-molecule microarray, Alexa647 label, 635 nm, artefact control for SMM control protein annotation, primary screen (AID 1127); conditions: ConA-A647 binding fluorescence, higher = more signal;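 also: z combines 667 nm emission intensity with signal-to-noise across three replicate slides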
Sequence of Concanavalin-A (Canavalia ensiformis) (P02866 whole entry, looked up): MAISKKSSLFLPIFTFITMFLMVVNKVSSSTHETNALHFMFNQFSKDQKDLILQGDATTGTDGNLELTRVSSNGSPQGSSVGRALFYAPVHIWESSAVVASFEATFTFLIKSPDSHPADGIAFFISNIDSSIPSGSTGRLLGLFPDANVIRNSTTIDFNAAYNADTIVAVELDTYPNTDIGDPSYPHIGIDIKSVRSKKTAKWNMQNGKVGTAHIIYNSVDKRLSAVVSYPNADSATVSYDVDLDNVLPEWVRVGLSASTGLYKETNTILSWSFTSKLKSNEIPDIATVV

Sequence of Albumin (Bos taurus) (P02769 whole entry, looked up): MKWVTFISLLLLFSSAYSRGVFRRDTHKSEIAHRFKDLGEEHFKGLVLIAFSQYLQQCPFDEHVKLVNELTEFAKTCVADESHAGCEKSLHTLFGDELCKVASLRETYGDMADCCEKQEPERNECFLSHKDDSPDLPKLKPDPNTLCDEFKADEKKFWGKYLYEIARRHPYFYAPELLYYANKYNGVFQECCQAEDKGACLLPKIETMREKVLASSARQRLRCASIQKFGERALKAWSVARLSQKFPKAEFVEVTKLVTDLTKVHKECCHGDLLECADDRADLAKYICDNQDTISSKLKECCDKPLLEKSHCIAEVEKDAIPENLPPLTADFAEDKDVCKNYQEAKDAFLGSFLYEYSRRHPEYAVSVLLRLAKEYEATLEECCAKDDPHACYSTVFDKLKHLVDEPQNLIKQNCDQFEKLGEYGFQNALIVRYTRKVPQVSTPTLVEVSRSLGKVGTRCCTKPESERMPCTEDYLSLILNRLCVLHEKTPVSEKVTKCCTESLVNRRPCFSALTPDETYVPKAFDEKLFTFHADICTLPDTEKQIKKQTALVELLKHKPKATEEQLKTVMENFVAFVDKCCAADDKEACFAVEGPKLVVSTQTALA

| Structure (SMILES) | composite z-score (Albumin (Bos taurus)) | composite Z-score [1] | composite z-score [2] | composite z-score [3] | composite z-score [4] | composite z-score [5] | composite z-score [6] | composite z-score (Sam68 (KHDRBS1)) | composite z-score [7] | composite z-score [8] |
| --- | --- | --- | --- | --- | --- | --- | --- | --- | --- | --- |
| CC(C)C(CO)N1C(=O)[C@@H]2[C@H]3C(=O)OCC=C[C@H]3OC23C=CCN(c2ccc4ccccc4c2)C(=O)[C@@H]13 (stereo not given in full) | -0.524 | 0.508 (inactive) | -0.193 | -0.155 | 0.561 | -0.572 | 0.42 | -0.878 | -1.32 | -0.362 |
| CC[C@@H]1C=C(C(=O)O)[C@H](c2ccc(C(C)C)cc2)N1S(=O)(=O)c1ccc(C)cc1 | 0.987 | 1.1 (inactive) | 0.42 | 0.346 | 0.796 | 2.85 | 1.63 | 1.3 | -0.557 | 1.21 |
| C[n+]1ccc2ccc(O)cc2c1 | -0.567 | -0.269 (inactive) | -0.0044 | -0.102 | 0.596 | 0.403 | 0.854 | 0.14 | 1.27 | 0.369 |
| O=C1C[C@@](C(=O)O)(c2ccc([N+](=O)[O-])cc2)[C@@H](c2ccc(CO)cc2I)N1C1CCCCC1 | 0.909 | 0.477 (inactive) | 0.18 | -0.0397 | 0.673 | 1.95 | -0.405 | 0.765 | -0.422 | 1.15 |
| C=CCC(OC(C)=O)[C@@H]1[C@@H](N(Cc2ccc(-c3cccc(C(F)(F)F)c3)o2)C(=O)c2ccc(C)cc2)c2cc(OCCCO)ccc2N1C(=O)c1ccc2ccccc2n1 (stereo not given in full) | -0.706 | 0.936 (inactive) | 0.116 | -0.0255 | 0.053 | 0.163 | 0.497 | 0.0508 | 0.232 | -0.335 |
| COC(=O)[C@@]1(Cc2ccc(OC)cc2)[C@H]2c3cc(C(=O)N4CCCC4)n(CCN4CCOCC4)c3C[C@H]2CN1C(=O)c1ccccc1 | 1.06 | 1.42 (inactive) | 1.72 | 1.05 | 0.87 | 3.42 | 0.94 | 1.29 | 0.265 | 0.991 |
| O=C1OCCC/C=C\[C@H]2OC34C=CCN(CCN5CCOCC5)C(=O)[C@H]3N(CCO)C(=O)[C@@H]4C12 (stereo not given in full) | 0.394 | 0.0421 (inactive) | -0.346 | -0.211 | 0.866 | -0.0995 | -0.0129 | -0.779 | -0.601 | -1.09 |
| COCCOC(=O)N1C(=O)[C@@]2(c3cc(C#CC4=CCCCC4)ccc31)[C@H](C(=O)N1CCN(c3ncccn3)CC1)[C@H]1C(=O)O[C@H](c3ccccc3)[C@H](c3ccccc3)N1[C@@H]2c1ccc(OCCO)cc1 | 0.565 | -0.274 (inactive) | -0.0345 | 0.108 | 0.278 | 0.676 | 0.358 | 1.17 | 0.926 | 1.04 |
| O=C1OCCC/C=C\[C@H]2OC34C=CCN(Cn5nnc6ccccc65)C(=O)[C@H]3N(CCCO)C(=O)[C@@H]4C12 (stereo not given in full) | -1.38 | -0.774 (inactive) | -0.306 | -0.112 | 0.896 | 1.82 | 0.888 | 0.301 | -2.21 | -0.946 |
| CCCCCCC#C[Si](O[C@H](c1ccccc1)c1cn([C@H](C)c2ccccc2)nn1)(C(C)C)C(C)C | 0.672 | 0.282 (inactive) | 0.155 | -0.0843 | -0.0858 | 0.19 | -0.164 | 0.729 | 0.267 | 0.809 |
| CC(C)C(O)C1C=CC2C(=O)N(C)C(=O)C2N1N1CCCCC1 (stereo not given) | 0.867 | 0.875 (inactive) | 0.143 | 0.0994 | 0.773 | 2.2 | 0.111 | 0.832 | 0.117 | 0.657 |
| CCCCN1CC=CC23O[C@@H]4/C=C\CCCOC(=O)C4[C@H]2C(=O)N(C(C)CO)[C@@H]3C1=O (stereo not given in full) | 0.962 | 0.727 (inactive) | -0.222 | -0.151 | 0.839 | 0.296 | 0.203 | -0.296 | 0.112 | -1.23 |
| COCCCNC(=O)[C@@]1(C)c2ccccc2C(=O)N(Cc2ccccc2)[C@H]1c1ccc(CO)cc1 | 0.172 | 0.45 (inactive) | -0.274 | -0.189 | 0.397 | 2.62 | 0.848 | 0.203 | -1.5 | 0.17 |
| C=C[C@H](C)[C@H](O)c1ccc(OCCO)cc1 | -0.529 | -0.254 (inactive) | -0.502 | -0.185 | 0.264 | -1.09 | -0.177 | -1.74 | -2.23 | -0.802 |
| CCCNC(=O)[C@@]1(C)c2ccccc2C(=O)N(Cc2cc(F)cc(C(F)(F)F)c2)[C@H]1c1ccc(CO)cc1 | 0.695 | 0.373 (inactive) | -0.201 | -0.0569 | 0.587 | 2.24 | -0.337 | -0.0127 | -1.76 | -0.365 |
| O=C1C2C=CC(C(O)c3ccccn3)N(Nc3ccccc3F)C2C(=O)N1c1ccccc1 (stereo not given) | 0.127 | -0.21 (inactive) | -0.0918 | -0.111 | 0.766 | 0.596 | 0.753 | 0.0702 | 0.194 | 0.634 |
| O=C1O[C@H](c2ccccc2)[C@H](c2ccccc2)N2[C@H]1[C@@H](C(=O)NC[C@H](O)c1ccccc1)[C@]1(C(=O)Nc3ccc(C#CC4(O)CCCCCC4)cc31)[C@H]2c1ccccc1OCCO | 0.574 | 0.228 (inactive) | -0.0694 | 0.0785 | 0.411 | 1.45 | 1.29 | 1.32 | 0.117 | 0.8 |
| Cc1ccc(N2C(=O)c3ccccc3[C@@H](C(=O)NCC(C)C)[C@@H]2c2ccc(CO)cc2)nc1 | -0.795 | -0.204 (inactive) | -0.465 | -0.166 | 0.806 | 0.121 | 0.474 | -0.205 | -0.323 | -0.418 |
| COC(=O)[C@@]1(Cc2ccc(F)cc2)[C@H]2c3cc(C(=O)N(C)C)n(CCCNc4ccc(C(F)(F)F)cc4Cl)c3C[C@H]2CN1C(=O)c1ccccc1 | 1.03 | -0.214 (inactive) | 0.568 | 0.116 | 0.778 | 2.87 | 0.12 | 1.3 | -0.841 | 1.17 |
| O=C1O[C@@H](c2ccccc2)[C@@H](c2ccccc2)N2[C@@H](c3ccc(O)cc3)[C@]3(C(=O)Nc4ccc(C#CCCO)cc43)[C@@H](C(=O)O)[C@H]12 | 0.323 | 0.674 (inactive) | 1.05 | 0.734 | 0.653 | 2.34 | 0.734 | 0.872 | 0.434 | 1.03 |
| [N-]=[N+]=Nc1ccccc1C[C@]1(C(=O)N2CCCCC2)N=C(c2ccc(OCCCO)cc2)O[C@H]1c1ccccc1N=[N+]=[N-] | 0.94 | 0.121 (inactive) | 0.311 | 0.252 | 0.623 | 2.91 | 1.17 | 1.29 | -0.292 | 0.979 |
| C=C(/C(=C/C[C@@H](OC(C)=O)c1ccc(CO)o1)c1cnc2ccccc2c1)C(C)C | -0.243 | 1.64 (inactive) | 0.12 | -0.0771 | 0.815 | 1.5 | 1.11 | 1.3 | 0.847 | 0.971 |
| COCCOC(=O)N1C(=O)[C@@]2(c3cc(C#CC4(O)CCCCCC4)ccc31)[C@H](c1ccc(O)cc1)N1[C@H](c3ccccc3)[C@H](c3ccccc3)OC(=O)[C@H]1[C@@H]2C(=O)N1CCc2cc(OC)c(OC)cc2C1 | -0.189 | 0.131 (inactive) | -0.239 | -0.197 | 0.859 | 0.288 | 0.347 | 0.0544 | -0.861 | 0.3 |
| CC(C)(C)OC(=O)CC[C@@]1(C(=O)NCC(O)CO)N=C(c2ccc(OCCCO)cc2)O[C@@H]1c1ccccc1 (stereo not given in full) | 1.01 | 0.595 (inactive) | 0.178 | -0.0896 | 0.892 | 3.67 | 1.34 | 0.965 | -1.65 | 0.537 |
| CCOC(=O)C=Cc1cccc(OC)c1O | 0.576 | 0.229 (inactive) | -0.426 | -0.14 | -0.288 | 0.0252 | -0.15 | 0.0147 | -1.32 | 0.149 |
| C=C(C(=O)CC[C@@H](OC(C)=O)c1ccc(OCCO)cc1)C(C)C | 0.773 | 0.154 (inactive) | -0.122 | -0.0908 | 0.76 | 1.57 | -0.773 | 0.135 | 0.0246 | 0.187 |
| COCCCNC(=O)[C@]1(Cc2ccccc2N=[N+]=[N-])N=C(c2ccc(OCCCO)cc2)O[C@@H]1c1ccccc1CN=[N+]=[N-] | 0.522 | 0.0955 (inactive) | 0.523 | 0.202 | 0.398 | 2.51 | 0.561 | 1.12 | 0.228 | 1.13 |
